According to PubChem BioAssay (NCI):
This is part of a sample that, as a whole, favours compounds with a hit. Of some 83,000 tested, about 20% had one in any assay.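 96-well plates, one dose, 48 hours. Percent growth reported; active if below 10.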 A number with no mark means an inactive call. Calls of active or inactive are those of the source.

Assays:
Test in all cases: NCI-60 one-dose screen, 48 h (100 = growth as untreated, 0 = no growth, -100 = all killed)
Conditions in all cases: 10 µM unless noted
[1] = system: HCT-15 colon
[2] = system: HT29 colon
[3] = system: SNB-75 CNS
[4] = system: SNB-19 CNS
[5] = system: PC-3 prostate
[6] = system: SK-MEL-5 melanoma
[7] = system: LOX IMVI melanoma
[8] = system: SK-MEL-28 melanoma
[9] = system: U251 CNS
[10] = system: UACC-62 melanoma

Compound: COc1ccc2nc(C)cc(Sc3nc4ccccc4s3)c2c1
- growth [1]: 29.2%
- growth [2]: 26.2%
- growth [3]: 46.4%
- growth [4]: 62%
- growth [5]: 52.9%
- growth [6]: 35.2%
- growth [7]: 29.4%
- growth [8]: 62.7%

Compound: COc1ccc2nc3ccccc3c(NCc3ccc(Cl)cc3)c2c1
- growth [1]: 5.04% (active)
- growth [2]: -2.29% (active)
- growth [4]: 26.4%
- growth [9]: 2.55% (active)
- growth [5]: 19.5%
- growth [6]: 11.7%
- growth [10]: 64.7%
- growth [7]: -86.3% (active)

Compound: O=P(O)(O)C(O)(Cc1cccnc1)P(=O)(O)O
- growth [1]: 90.3%
- growth [2]: 106%
- growth [3]: 88%
- growth [4]: 107%
- growth [5]: 95.9%
- growth [6]: 103%
- growth [10]: 99.2%
- growth [7]: 86.1%
- growth [8]: 103%

Compound: Clc1ccc(-c2cnc3c(-c4ccnc(N5CCNCC5)c4)cnn3c2)cc1
- growth [1]: -22.9% (active)
- growth [2]: -7.81% (active)
- growth [3]: -68.6% (active)
- growth [4]: 3.09% (active)
- growth [5]: 15.2%
- growth [6]: 73.8%
- growth [10]: -66.8% (active)
- growth [8]: -82.8% (active)

Compound: O=C1c2cccc3cccc(c23)C(=O)N1CCCCCCCCCCN1C(=O)c2cccc3cccc(c23)C1=O
- growth [1]: 102%
- growth [2]: 106%
- growth [3]: 80.8%
- growth [4]: 104%
- growth [5]: 103%
- growth [6]: 102%
- growth [10]: 99.8%
- growth [7]: 102%
- growth [8]: 109%

Compound: CCCCc1nc(Cl)c(C2CC(c3ccc(S(N)(=O)=O)cc3)=NN2c2ccc(C#N)cc2)[nH]1 (stereo not given)
- growth [1]: 97%
- growth [2]: 100%
- growth [4]: 84.9%
- growth [9]: 76.7%
- growth [5]: 69.4%
- growth [6]: 78.3%
- growth [10]: 68%
- growth [7]: 86.6%

Compound: COc1cc(OC)cc(-c2ccc(-c3ccc(C(=N)N)s3)s2)c1
- growth [1]: -77.4% (active)
- growth [2]: -87.4% (active)
- growth [4]: -82.9% (active)
- growth [9]: -90.1% (active)
- growth [5]: -83.9% (active)
- growth [6]: -97.4% (active)
- growth [10]: -90.5% (active)
- growth [7]: -71.6% (active)

Compound: CCOC(=O)c1ccc(NC(=O)CSC(N)=O)cc1
- growth [1]: 99.4%
- growth [2]: 126%
- growth [4]: 91.1%
- growth [9]: 94.1%
- growth [5]: 85.6%
- growth [6]: 103%
- growth [10]: 96.8%
- growth [7]: 85.7%

Compound: CC(C)N(C(=S)SSC(=S)N(C(C)C)C(C)C)C(C)C
- growth [1]: 97.7%
- growth [2]: 88.1%
- growth [3]: 102%
- growth [4]: 109%
- growth [5]: 86.4%
- growth [6]: 109%
- growth [7]: 97.1%
- growth [8]: 100%

Compound: O=C(CCl)N1c2ccccc2Oc2ccc3ccccc3c21
- growth [1]: -81.1% (active)
- growth [2]: -49.8% (active)
- growth [4]: 24.5%
- growth [9]: -64.3% (active)
- growth [5]: 6.63% (active)
- growth [6]: 3.7% (active)
- growth [10]: -0.259% (active)
- growth [7]: -81.1% (active)
- growth [8]: 53.8%

Compound: c1coc(CNc2c3ccccc3nc3ccccc23)c1
- growth [1]: 44.2%
- growth [2]: 35.1%
- growth [3]: 81.5%
- growth [4]: 62.8%
- growth [5]: 67%
- growth [6]: 84.3%
- growth [10]: 66.1%
- growth [7]: 37.1%
- growth [8]: 97.7%

Compound: CCn1c(Cc2ccccc2Nc2c(Cl)cccc2Cl)nnc1SCC(=O)Nc1ccccc1C(F)(F)F
- growth [1]: 84.6%
- growth [2]: 81.8%
- growth [4]: 86.5%
- growth [9]: 93.3%
- growth [5]: 67.4%
- growth [6]: 92%
- growth [10]: 63.1%
- growth [7]: 93.9%
- growth [8]: 107%

Compound: N/C(=N\O)c1ncc(-c2ccc(C(F)(F)F)cc2)c(NC2CCCCCC2)n1
- growth [1]: -62.4% [100 µM] (active)
- growth [2]: -91.6% [100 µM] (active)
- growth [3]: -41.4% [100 µM] (active)
- growth [4]: -12.7% [100 µM] (active)
- growth [5]: -88.9% [100 µM] (active)
- growth [6]: -85.8% [100 µM] (active)
- growth [10]: -88.2% [100 µM] (active)
- growth [7]: -73.5% [100 µM] (active)
- growth [8]: 10.3% [100 µM]

Compound: CC(=O)Nc1ccc(/C=N/N2CCCCCC2)cc1
- growth [1]: 102%
- growth [2]: 102%
- growth [3]: 86.2%
- growth [4]: 91.8%
- growth [5]: 109%
- growth [6]: 106%
- growth [10]: 95.9%
- growth [7]: 101%
- growth [8]: 103%

Compound: COC(=O)[C@H](Cc1cn(C)cn1)NC(=O)[C@H](CC(C)C)NC(=O)Nc1cc(C(F)(F)F)cc(C(F)(F)F)c1
- growth [1]: -96.6% [100 µM] (active)
- growth [2]: -89.6% [100 µM] (active)
- growth [3]: -100% [100 µM] (active)
- growth [4]: -97.9% [100 µM] (active)
- growth [5]: -95.1% [100 µM] (active)
- growth [6]: -95.4% [100 µM] (active)
- growth [7]: -86.6% [100 µM] (active)
- growth [8]: -100% [100 µM] (active)

Compound: ClCCn1cnc2c(SCc3ccccc3Cl)ncnc21
- growth [1]: 21.3%
- growth [2]: 26.3%
- growth [3]: 79.2%
- growth [9]: 30.4%
- growth [5]: 38.7%
- growth [6]: 38.4%
- growth [10]: 33.7%
- growth [7]: 7.06% (active)

Compound: COc1cc2c(cc1OC)-c1cc(OC)c(OC)cc1C(CN(C)C)C2 (stereo not given)
- growth [1]: 78.2% [100 µM]
- growth [2]: 78.4% [100 µM]
- growth [3]: -56.2% [100 µM] (active)
- growth [4]: 7.08% [100 µM] (active)
- growth [5]: 56.3% [100 µM]
- growth [6]: 73.4% [100 µM]
- growth [7]: 71.1% [100 µM]
- growth [8]: 41.4% [100 µM]

Compound: O=C(Nc1ccc(-n2ccc3c(NC(=O)c4ccccc4)nccc32)cc1)c1ccc(N2CCOCC2)c(C(F)(F)F)c1
- growth [1]: 20%
- growth [2]: 2.44% (active)
- growth [3]: 23.5%
- growth [4]: 44.6%
- growth [5]: 35.7%
- growth [6]: 23.7%
- growth [10]: 49.4%
- growth [7]: 13.4%
- growth [8]: 25.3%

Compound: CCN(CC)c1ccc(/C=C2/NC(=O)NC2=O)cc1
- growth [1]: 36.6%
- growth [2]: 16.5%
- growth [4]: 61.1%
- growth [9]: 44.7%
- growth [5]: 65.8%
- growth [6]: -7.83% (active)
- growth [10]: 11.7%
- growth [7]: 46.4%
- growth [8]: 66.6%

Compound: C=C1C(=O)O[C@H]2[C@H]1CC/C(COC(=O)NCc1cccc(OC)c1)=C\CC[C@@]1(C)O[C@@H]21
- growth [1]: -3.38% (active)
- growth [2]: -29.9% (active)
- growth [4]: 69.9%
- growth [9]: 39.4%
- growth [5]: 40.1%
- growth [6]: 29.8%
- growth [10]: 31.5%
- growth [7]: 5.61% (active)
- growth [8]: 22.5%

Compound: CC(C)[C@@]12C[C@@H](OC(=O)C3CO3)[C@@](C)(O1)[C@@H]1CC[C@@H](C)[C@H]1[C@@H]2OC(=O)/C=C/c1ccccc1 (stereo not given in full)
- growth [1]: 98.1%
- growth [2]: 93.9%
- growth [4]: 94.4%
- growth [9]: 76.1%
- growth [5]: 86.2%
- growth [6]: 97.6%
- growth [10]: 77.4%
- growth [7]: 88.5%
- growth [8]: 110%

Compound: COC(=O)OC1C(O[C@H]2C[C@H]3[C@@H]4CC=C5C[C@@H](O)CC[C@]5(C)[C@H]4CC[C@]3(C)[C@H]2[C@H](C)C(=O)CCC(C)C)OCC(O)C1OC1OCC(O)C(O)C1OC(=O)c1ccc(OC)cc1 (stereo not given in full)
- growth [1]: -40.9% (active)
- growth [2]: 4.87% (active)
- growth [4]: 8.46% (active)
- growth [9]: -18.5% (active)
- growth [5]: -18.8% (active)
- growth [6]: -71.5% (active)
- growth [10]: -29% (active)
- growth [7]: -38.7% (active)
- growth [8]: -55.3% (active)

Compound: NNc1ccc(S(N)(=O)=O)cc1
- growth [1]: 110%
- growth [3]: 89.9%
- growth [5]: 90.2%
- growth [6]: 100%
- growth [7]: 86.4%

Compound: COc1cc(NCCC2CCCCN2)c2ncccc2c1OC (stereo not given)
- growth [1]: 86.1%
- growth [2]: 73.7%
- growth [4]: 91.8%
- growth [9]: 33.5%
- growth [5]: 68.2%
- growth [6]: 77.8%
- growth [10]: 81.1%
- growth [7]: 15%
- growth [8]: 107%

Compound: CC(C)CCC(=O)[C@@H](C)[C@H]1[C@@H](OC2OCC(O)C(O)C2NS(C)(=O)=O)C[C@H]2[C@@H]3CC=C4C[C@@H](O)CC[C@]4(C)[C@H]3CC[C@]12C (stereo not given in full)
- growth [1]: 14%
- growth [2]: 19.6%
- growth [4]: 32.1%
- growth [9]: 5.29% (active)
- growth [5]: 4.46% (active)
- growth [6]: 7.33% (active)
- growth [10]: -22% (active)
- growth [7]: 21.9%
- growth [8]: -36.1% (active)

Compound: COc1cc2ccc(C(C)=O)cc2cc1OC
- growth [1]: 97.3%
- growth [2]: 112%
- growth [4]: 104%
- growth [5]: 91.2%
- growth [6]: 96.5%
- growth [10]: 89.4%
- growth [7]: 92.3%
- growth [8]: 131%

Compound: FC(F)(F)c1cc(-c2nnc3n2N=C(Cl)CS3)cc(C(F)(F)F)c1
- growth [1]: 96.8%
- growth [2]: 113%
- growth [4]: 107%
- growth [5]: 96.2%
- growth [6]: 98.9%
- growth [10]: 101%
- growth [7]: 77.1%
- growth [8]: 134%

Compound: CN1C(=O)N(C)C2C1NN=c1s/c(=C\c3ccc(C(F)(F)F)cc3)c(=O)n12 (stereo not given)
- growth [1]: 24.2%
- growth [2]: 9.64% (active)
- growth [4]: 30%
- growth [9]: 21.6%
- growth [5]: 18.8%
- growth [6]: 4.36% (active)
- growth [10]: 26.7%
- growth [7]: 36.6%
- growth [8]: 60.4%

Compound: CC1=C(O)C(=O)CC1
- growth [1]: 108%
- growth [2]: 101%
- growth [4]: 101%
- growth [9]: 100%
- growth [5]: 80.9%
- growth [6]: 99.5%
- growth [10]: 110%
- growth [7]: 99.7%
- growth [8]: 100%
